Test results reported in PMC8384837, “Expanding the binding specificity for RNA recognition by a PUF domain”.

Columns and labels:
Test in all cases: yeast three-hybrid, YBZ-1, SC-Leu-His + 0.5 mM 3-AT, 4 days
Conditions in all cases: tags: N-Gal4 AD-HA kept; label: inside an RPR1-promoter hybrid RNA with tandem MS2 sites; ssRNA
PUM1 PUF domain R1-KCS = PUM1 PUF domain R1-KCS (Homo sapiens, UniProt Q14671 828-1176, S863K;R864C;Q867S)
In short: (§1)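 The interaction score is the logarithmic change in variant frequency from input to selection. It uses log2, with a pseudocount of 1 for absent variants, and frequencies came from PCR-amplified, Illumina-sequenced repeat regions. The libraries were Pumilio-1 PUF domains randomized at the three base-contacting residues per repeat, co-expressed with matching RNA elements in strain YBZ-1 (LexA–MS2 coat fusion, HIS3 reporter). Plating lasted four days on SC-Leu (input) or SC-Leu-His + 0.5 mM 3-AT (selection).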

PUM1 PUF domain R7-RRW = PUM1 PUF domain R7-RRW (Homo sapiens, UniProt Q14671 828-1176, S1079R;N1080R;E1083W)
In short: as §1

PUM1 PUF domain R5-FHS = PUM1 PUF domain R5-FHS (Homo sapiens, UniProt Q14671 828-1176, C1007F;R1008H;Q1011S)
In short: as §1

PUM1 PUF domain R5-KHS = PUM1 PUF domain R5-KHS (Homo sapiens, UniProt Q14671 828-1176, C1007K;R1008H;Q1011S)
In short: as §1

PUM1 PUF domain R5-KER = PUM1 PUF domain R5-KER (Homo sapiens, UniProt Q14671 828-1176, C1007K;R1008E;Q1011R)
In short: as §1

PUM1 PUF domain R5-CGR = PUM1 PUF domain R5-CGR (Homo sapiens, UniProt Q14671 828-1176, R1008G;Q1011R)
In short: as §1

PUM1 PUF domain R5-NPR = PUM1 PUF domain R5-NPR (Homo sapiens, UniProt Q14671 828-1176, C1007N;R1008P;Q1011R)
In short: as §1

PUM1 PUF domain R4-ARC = PUM1 PUF domain R4-ARC (Homo sapiens, UniProt Q14671 828-1176, N971A;H972R;Q975C)
In short: as §1

PUM1 PUF domain R4-ANL = PUM1 PUF domain R4-ANL (Homo sapiens, UniProt Q14671 828-1176, N971A;H972N;Q975L)
In short: as §1

PUM1 PUF domain R4-SPR = PUM1 PUF domain R4-SPR (Homo sapiens, UniProt Q14671 828-1176, N971S;H972P;Q975R)
In short: as §1

PUM1 PUF domain R4-WGS = PUM1 PUF domain R4-WGS (Homo sapiens, UniProt Q14671 828-1176, N971W;H972G;Q975S)
In short: as §1

PUM1 PUF domain R8-FFK = PUM1 PUF domain R8-FFK (Homo sapiens, UniProt Q14671 828-1176, N1122F;Y1123F;Q1126K)
In short: as §1

PUM1 PUF domain R7-LST = PUM1 PUF domain R7-LST (Homo sapiens, UniProt Q14671 828-1176, S1079L;N1080S;E1083T)
In short: as §1

PUM1 PUF domain R3-LWR = PUM1 PUF domain R3-LWR (Homo sapiens, UniProt Q14671 828-1176, C935L;R936W;Q939R)
In short: as §1

PUM1 PUF domain R3-LWA = PUM1 PUF domain R3-LWA (Homo sapiens, UniProt Q14671 828-1176, C935L;R936W;Q939A)
In short: as §1

PUM1 PUF domain R3-GWA = PUM1 PUF domain R3-GWA (Homo sapiens, UniProt Q14671 828-1176, C935G;R936W;Q939A)
In short: as §1

PUM1 PUF domain R3-RRT = PUM1 PUF domain R3-RRT (Homo sapiens, UniProt Q14671 828-1176, C935R;Q939T)
In short: as §1

PUM1 PUF domain R2-EWD = PUM1 PUF domain R2-EWD (Homo sapiens, UniProt Q14671 828-1176, N899E;Y900W;Q903D)
In short: as §1

PUM1 PUF domain R4-AQY = PUM1 PUF domain R4-AQY (Homo sapiens, UniProt Q14671 828-1176, N971A;H972Q;Q975Y)
In short: as §1

PUM1 PUF domain R4-AYP = PUM1 PUF domain R4-AYP (Homo sapiens, UniProt Q14671 828-1176, N971A;H972Y;Q975P)
In short: as §1

Sequence of PUM1 PUF domain R5-FHS (Q14671 828-1176 C1007F/R1008H/Q1011S): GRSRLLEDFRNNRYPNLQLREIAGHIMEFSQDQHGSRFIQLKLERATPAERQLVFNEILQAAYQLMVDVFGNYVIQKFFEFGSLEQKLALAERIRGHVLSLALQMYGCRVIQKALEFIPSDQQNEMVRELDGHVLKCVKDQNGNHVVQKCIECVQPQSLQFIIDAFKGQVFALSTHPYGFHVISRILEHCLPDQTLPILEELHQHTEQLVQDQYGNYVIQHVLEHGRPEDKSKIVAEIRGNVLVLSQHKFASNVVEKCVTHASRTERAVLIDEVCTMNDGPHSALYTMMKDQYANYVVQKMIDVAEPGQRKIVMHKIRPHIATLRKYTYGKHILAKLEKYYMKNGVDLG
Sequence of PUM1 PUF domain R4-ARC (Q14671 828-1176 N971A/H972R/Q975C): as the sequence (Q14671 828-1176 C1007F/R1008H/Q1011S) above, with N144A, H145R, Q148C, F180C, H181R, S184Q counted along it
Sequence of PUM1 PUF domain R3-LWA (Q14671 828-1176 C935L/R936W/Q939A): as the sequence (Q14671 828-1176 C1007F/R1008H/Q1011S) above, with C108L, R109W, Q112A, F180C, H181R, S184Q counted along it
Sequence of PUM1 PUF domain R3-LWR (Q14671 828-1176 C935L/R936W/Q939R): as the sequence (Q14671 828-1176 C1007F/R1008H/Q1011S) above, with C108L, R109W, Q112R, F180C, H181R, S184Q counted along it
Sequence of PUM1 PUF domain R3-GWA (Q14671 828-1176 C935G/R936W/Q939A): as the sequence (Q14671 828-1176 C1007F/R1008H/Q1011S) above, with C108G, R109W, Q112A, F180C, H181R, S184Q counted along it
Sequence of PUM1 PUF domain R7-RRW (Q14671 828-1176 S1079R/N1080R/E1083W): as the sequence (Q14671 828-1176 C1007F/R1008H/Q1011S) above, with F180C, H181R, S184Q, S252R, N253R, E256W counted along it
Sequence of PUM1 PUF domain R1-KCS (Q14671 828-1176 S863K/R864C/Q867S): as the sequence (Q14671 828-1176 C1007F/R1008H/Q1011S) above, with S36K, R37C, Q40S, F180C, H181R, S184Q counted along it
Sequence of PUM1 PUF domain R7-LST (Q14671 828-1176 S1079L/N1080S/E1083T): as the sequence (Q14671 828-1176 C1007F/R1008H/Q1011S) above, with F180C, H181R, S184Q, S252L, N253S, E256T counted along it
Sequence of PUM1 PUF domain R2-EWD (Q14671 828-1176 N899E/Y900W/Q903D): as the sequence (Q14671 828-1176 C1007F/R1008H/Q1011S) above, with N72E, Y73W, Q76D, F180C, H181R, S184Q counted along it
Sequence of PUM1 PUF domain R5-CGR (Q14671 828-1176 R1008G/Q1011R): as the sequence (Q14671 828-1176 C1007F/R1008H/Q1011S) above, with F180C, H181G, S184R counted along it
Sequence of PUM1 PUF domain R3-RRT (Q14671 828-1176 C935R/Q939T): as the sequence (Q14671 828-1176 C1007F/R1008H/Q1011S) above, with C108R, Q112T, F180C, H181R, S184Q counted along it
Sequence of PUM1 PUF domain R8-FFK (Q14671 828-1176 N1122F/Y1123F/Q1126K): as the sequence (Q14671 828-1176 C1007F/R1008H/Q1011S) above, with F180C, H181R, S184Q, N295F, Y296F, Q299K counted along it
Sequence of PUM1 PUF domain R5-KER (Q14671 828-1176 C1007K/R1008E/Q1011R): as the sequence (Q14671 828-1176 C1007F/R1008H/Q1011S) above, with F180K, H181E, S184R counted along it

GGCUAGAACUAGUGGAUCCCCCGGCGCCCGGCGGCUCGAGCCCGGGUAAGUGUAAAUUGUCUGCAUGCCGCCGGGCGCCAUGCCUGCAGGUCGACUCUAGAAAACAUG
binding signal (PUM1 PUF domain R1-KCS): 4.89 log2 enrichment (interaction score)

GGCUAGAACUAGUGGAUCCCCCGGCGCCCGGCGGCUCGAGCCCGGGUAAGUCUAAAUAGUCUGCAUGCCGCCGGGCGCCAUGCCUGCAGGUCGACUCUAGAAAACAUG
binding signal (PUM1 PUF domain R7-RRW): 4.3 log2 enrichment (interaction score)

GGCUAGAACUAGUGGAUCCCCCGGCGCCCGGCGGCUCGAGCCCGGGUAAGUGUGAAUAGUCUGCAUGCCGCCGGGCGCCAUGCCUGCAGGUCGACUCUAGAAAACAUG
binding signal (PUM1 PUF domain R5-FHS): 2.39 log2 enrichment (interaction score)
binding signal (PUM1 PUF domain R5-KHS): 2.1 log2 enrichment (interaction score)

GGCUAGAACUAGUGGAUCCCCCGGCGCCCGGCGGCUCGAGCCCGGGUAAGUGUCAAUAGUCUGCAUGCCGCCGGGCGCCAUGCCUGCAGGUCGACUCUAGAAAACAUG
binding signal (PUM1 PUF domain R5-FHS): 1.75 log2 enrichment (interaction score)
binding signal (PUM1 PUF domain R5-KER): 2.91 log2 enrichment (interaction score)
binding signal (PUM1 PUF domain R5-KHS): 4.98 log2 enrichment (interaction score)
binding signal (PUM1 PUF domain R5-CGR): 4.13 log2 enrichment (interaction score)
binding signal (PUM1 PUF domain R5-NPR): 4.07 log2 enrichment (interaction score)

GGCUAGAACUAGUGGAUCCCCCGGCGCCCGGCGGCUCGAGCCCGGGUAAGUGUUAAUAGUCUGCAUGCCGCCGGGCGCCAUGCCUGCAGGUCGACUCUAGAAAACAUG
binding signal (PUM1 PUF domain R5-FHS): 0.94 log2 enrichment (interaction score)
binding signal (PUM1 PUF domain R5-KHS): 6.04 log2 enrichment (interaction score)
binding signal (PUM1 PUF domain R5-NPR): 4.1 log2 enrichment (interaction score)

GGCUAGAACUAGUGGAUCCCCCGGCGCCCGGCGGCUCGAGCCCGGGUAAGUGUAUAUAGUCUGCAUGCCGCCGGGCGCCAUGCCUGCAGGUCGACUCUAGAAAACAUG
binding signal (PUM1 PUF domain R4-ARC): 1.56 log2 enrichment (interaction score)
binding signal (PUM1 PUF domain R4-ANL): 2.71 log2 enrichment (interaction score)
binding signal (PUM1 PUF domain R4-SPR): 3.12 log2 enrichment (interaction score)
binding signal (PUM1 PUF domain R4-WGS): 5.21 log2 enrichment (interaction score)

GGCUAGAACUAGUGGAUCCCCCGGCGCCCGGCGGCUCGAGCCCGGGUAAGCGUAAAUAGUCUGCAUGCCGCCGGGCGCCAUGCCUGCAGGUCGACUCUAGAAAACAUG
binding signal (PUM1 PUF domain R8-FFK): 3.27 log2 enrichment (interaction score)

GGCUAGAACUAGUGGAUCCCCCGGCGCCCGGCGGCUCGAGCCCGGGUAAGUUUAAAUAGUCUGCAUGCCGCCGGGCGCCAUGCCUGCAGGUCGACUCUAGAAAACAUG
binding signal (PUM1 PUF domain R7-RRW): 4.75 log2 enrichment (interaction score)
binding signal (PUM1 PUF domain R7-LST): 3.64 log2 enrichment (interaction score)

GGCUAGAACUAGUGGAUCCCCCGGCGCCCGGCGGCUCGAGCCCGGGUAAGUGUAAGUAGUCUGCAUGCCGCCGGGCGCCAUGCCUGCAGGUCGACUCUAGAAAACAUG
binding signal (PUM1 PUF domain R3-LWR): 5.5 log2 enrichment (interaction score)
binding signal (PUM1 PUF domain R3-LWA): 5.58 log2 enrichment (interaction score)
binding signal (PUM1 PUF domain R3-GWA): 2.87 log2 enrichment (interaction score)

GGCUAGAACUAGUGGAUCCCCCGGCGCCCGGCGGCUCGAGCCCGGGUAAGUGUAAUUAGUCUGCAUGCCGCCGGGCGCCAUGCCUGCAGGUCGACUCUAGAAAACAUG
binding signal (PUM1 PUF domain R3-LWR): 4.17 log2 enrichment (interaction score)
binding signal (PUM1 PUF domain R3-LWA): 4.71 log2 enrichment (interaction score)
binding signal (PUM1 PUF domain R3-GWA): 1.14 log2 enrichment (interaction score)
binding signal (PUM1 PUF domain R3-RRT): 3.01 log2 enrichment (interaction score)

GGCUAGAACUAGUGGAUCCCCCGGCGCCCGGCGGCUCGAGCCCGGGUAAGUGUACAUAGUCUGCAUGCCGCCGGGCGCCAUGCCUGCAGGUCGACUCUAGAAAACAUG
binding signal (PUM1 PUF domain R4-ARC): 0.97 log2 enrichment (interaction score)
binding signal (PUM1 PUF domain R4-ANL): 1.38 log2 enrichment (interaction score)
binding signal (PUM1 PUF domain R4-SPR): 2.73 log2 enrichment (interaction score)
binding signal (PUM1 PUF domain R4-WGS): 2.86 log2 enrichment (interaction score)

GGCUAGAACUAGUGGAUCCCCCGGCGCCCGGCGGCUCGAGCCCGGGUAAGUGUAAAUCGUCUGCAUGCCGCCGGGCGCCAUGCCUGCAGGUCGACUCUAGAAAACAUG
binding signal (PUM1 PUF domain R1-KCS): 4.55 log2 enrichment (interaction score)

GGCUAGAACUAGUGGAUCCCCCGGCGCCCGGCGGCUCGAGCCCGGGUAAGUGUAAAGAGUCUGCAUGCCGCCGGGCGCCAUGCCUGCAGGUCGACUCUAGAAAACAUG
binding signal (PUM1 PUF domain R2-EWD): 9.68 log2 enrichment (interaction score)

GGCUAGAACUAGUGGAUCCCCCGGCGCCCGGCGGCUCGAGCCCGGGUAAGUGUAAAUAGUCUGCAUGCCGCCGGGCGCCAUGCCUGCAGGUCGACUCUAGAAAACAUG
binding signal (PUM1 PUF domain R5-FHS): 2.12 log2 enrichment (interaction score)
binding signal (PUM1 PUF domain R3-LWR): 2.03 log2 enrichment (interaction score)
binding signal (PUM1 PUF domain R3-LWA): 2.61 log2 enrichment (interaction score)
binding signal (PUM1 PUF domain R4-ARC): 5.53 log2 enrichment (interaction score)
binding signal (PUM1 PUF domain R3-GWA): 3.32 log2 enrichment (interaction score)
binding signal (PUM1 PUF domain R5-KHS): 2.33 log2 enrichment (interaction score)
binding signal (PUM1 PUF domain R4-AQY): 3.35 log2 enrichment (interaction score)
binding signal (PUM1 PUF domain R4-AYP): 7.85 log2 enrichment (interaction score)
binding signal (PUM1 PUF domain R4-WGS): 3.11 log2 enrichment (interaction score)
